# An excerpt weighted towards active compounds, which were near 4.7% of everything screened.
# ATXN2 expr inh: Primary qHTS for Inhibitors of ATXN expression. HEK-293 ATXN2-luciferase reporter, luminescence, 24 h. Potency, µM (doses to about 57 µM), for inactives: at the top dose activity change, negative = inhibition, usual class: inhibitors. actives 0.72% (n = 360,000); also: potency is read from the fitted curve at half-maximal effect; % is scaled to controls: 0 for no effect and ±100 for the full control effect; nearly all actives have a fitted effect of over 55% in size
#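 qHTS (up to 57 uM final) was run with 24 h compound exposure of reporter cells at 37 °C. Each well was multiplexed: SteadyGlo luminescence measured ATXN2-luciferase expression after a fluorogenic Gly-Phe-AFC viability readout (25 uM final).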
# TGFb inhibitor: qHTS for Inhibitors of TGF-b. HepG2 CAGA-GFP TGF-b/SMAD3 reporter, GFP fluorescence, 18 h; TGF-beta stimulated, 500 pg/mL final. Potency, µM (series often up to 46.1 µM), for inactives: top-dose activity, negative = inhibition, hits mostly inhibitors. actives 1.2% (n = 410,000); also: potency is read from the fitted curve at half-maximal effect; % is scaled to controls: 0 for no effect and ±100 for the full control effect; nearly all actives have a fitted effect of over 65% in size
#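 First, reporter cells (HEPG2 CAGA-GFP) rested 2 h at 37 degrees C. Next, compounds were pinned in and TGF-beta added to 500 pg/mL final. After 18 h, GFP was imaged per cell and summed per well.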
# HepG2 tox: qHTS for Inhibitors of TGF-b: Cytotox Counterscreen; actives 0.76% (n = 410,000); Potency, µM (titrated, usually from 46.1 µM), for the others: at the top dose activity change, negative = cytotoxicity, hits mostly cytotoxic; HepG2 CAGA-GFP viability, ATP luminescence, 18 h; also: potency is read from the fitted curve at half-maximal effect
#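 CellTiter-Glo luminescence gave cytotoxicity after 18 hours at 37 degrees C. The cells were HepG2 CAGA-GFP in 1% FBS DMEM, stimulated with 500 pg/mL TGF-beta after compound addition. %Activity was normalised to no-cell wells (complete cell-killing) and DMSO (no toxicity), and curves were fitted and classified.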
# DRD3 agonist: qHTS of D3 Dopamine Receptor Agonist: qHTS; D(3) dopamine receptor (Homo sapiens), P35462; D3R DiscoveRx beta-arrestin cells, luminescence, 90 min; max activation, %; actives 0.58% (n = 410,000); in the data active = max activation above about 30%; also: 0% is about no effect
# Target sequence (P35462 whole entry, looked up): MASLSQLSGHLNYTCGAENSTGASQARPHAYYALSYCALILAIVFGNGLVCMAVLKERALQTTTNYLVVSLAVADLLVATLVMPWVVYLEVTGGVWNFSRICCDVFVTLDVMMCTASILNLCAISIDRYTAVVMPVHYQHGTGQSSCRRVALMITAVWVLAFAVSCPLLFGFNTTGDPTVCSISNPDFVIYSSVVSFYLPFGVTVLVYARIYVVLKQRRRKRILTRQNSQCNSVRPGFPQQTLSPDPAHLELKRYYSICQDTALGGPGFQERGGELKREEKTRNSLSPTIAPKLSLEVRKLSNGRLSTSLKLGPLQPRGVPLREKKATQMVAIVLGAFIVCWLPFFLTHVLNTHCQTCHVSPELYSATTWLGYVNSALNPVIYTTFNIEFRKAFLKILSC
#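 Agonist-mode cell screen: cells plated at 1500/well and incubated overnight at 37 °C, then exposed to library compounds for 90 min at 37 °C. Detection reagent was added for 30–60 min at room temperature, and luminescence was read.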
# D3 antag: qHTS of D3 Dopamine Receptor Antagonist: qHTS. D(3) dopamine receptor (Homo sapiens), P35462. D3R cells, DiscoveRx beta-arrestin luminescence, antagonist mode; stronger effect = lower value. max response, negative = inhibition, %. actives 2.5% (n = 360,000); in the data active = max response below about -50%; inconclusive = no clear call, values can overlap the other calls; also: % is scaled to controls: 0 for no effect and ±100 for the full control effect
#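 Cells plated overnight at 1500 cells/well, then exposed to library compounds with dopamine controls for 90 minutes at 37 degrees C. DiscoveRx reagent added for 30–60 minutes at room temperature; luminescence read, quantitative HTS format.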
# ATXN viability: Viability Counterscreen for Primary qHTS for Inhibitors of ATXN expression; S2 cells (HEK-293 line with an ATXN2-luciferase reporter) viability, CellTiter-Fluor protease fluorescence, 24 h; Potency, µM (series often up to 56.7 µM), usual class: cytotoxic; actives 0.49% (n = 400,000); AID 651635, 2014; also: potency is read from the fitted curve at half-maximal effect; nearly all actives have a fitted effect of over 40% in size
# Active calls of the source: *; i = inactive; ? = inconclusive; · = no result given; ! = not active in a repeat. Unless noted, calls follow the shape of the dose curve; as a rule, active = well fitted curve in the direction sought with a large enough effect; inconclusive = small, poorly fitted or top-dose-only effect, or another doubt; inactive = no such curve, though single readings can be large; an effect the other way counts as inactive or inconclusive.
SMILES,ATXN2 expr inh,TGFb inhibitor,HepG2 tox,DRD3 agonist,D3 antag,ATXN viability
CC1CC(C)CN(CCCNC(=O)c2ccc3c(c2)N(Cc2ccccc2)C(=O)c2ccccc2S3=O)C1 (stereo unspecified),·,?,-94%,-20,-72*,28µM*
Cc1nn(Cc2ccc(Cl)cc2)c(C)c1NC(=O)CSc1nc2c(c(C(F)(F)F)n1)CCc1ccccc1-2,?,-23%,0.63µM*,16,34,?
CC(C(=O)NCC1CCCCC1)N1CCN(S(=O)(=O)/C=C/c2ccccc2)CC1 (stereo unspecified),16%,3%,3%,-2,-10,i
CCOc1ccc(NC(=O)CSC2=Nc3ccccc3C3=NC(CC(=O)NCc4ccc5c(c4)OCO5)C(=O)N23)cc1 (stereo unspecified),10%,?,15%,-12,·,?
O=C(c1ccc(C(F)(F)F)cc1)N(Cc1cc2ccc(F)cc2nc1N1CCOCC1)C1CC1,·,·,·,·,·,i
O=C(COC(=O)C12CC3CC(CC(C3)C1)C2)NCC1CCCO1 (stereo unspecified),·,1%,-1%,·,·,·
COc1ccc(NC(=O)CSc2nc3ccccc3nc2N2CCOCC2)c(OC)c1,-21%,-14%,-20%,5,19,4.5µM*!
COc1cccc(-c2nc(C(N)=O)c3c(n2)n(-c2ccc4c(c2)OCO4)c(=O)n3C)c1OC,-13%,10%,-28%,0,·,i
O=C(CCSCCc1ccccn1)Nc1ccccn1,9%,0%,1%,-2,7,i
COc1ccc(C2/C=C\CN(C(=O)C3CCCC3)[C@H](Cc3ccccc3)C(=O)N2Cc2ccc(F)cc2)cc1 (stereo partly specified),-37%,?,-8%,-22,-68*,i
Cc1ccc(NS(=O)(=O)c2ccc(-c3cnc(C4CC4)o3)cc2)c(C)c1,·,13µM*,-68%,-4,-6,?
CCOC(=O)c1sc(NC(=O)c2cc(-c3ccc(C)cc3)nc3ccccc23)c(C#N)c1C,9%,?,-12%,7,3,i
CN=c1scc(-c2ccccc2F)n1/N=C/c1ccc[nH]1,3.2µM*,-13%,-24%,-8,-24,?
Oc1c(C(Nc2cccc(C(F)(F)F)c2)c2cccnc2)ccc2cccnc12 (stereo unspecified),?,?,-53%,-2,?,i
C=CCn1c(=O)c2c(nc3n2CC(C)CN3c2cccc(OC)c2)n(C)c1=O (stereo unspecified),7%,2%,6%,-10,-69*,i
O=c1[nH]c(=O)n([C@H]2CCCO2)cc1F,7%,·,·,-6,·,i
COc1ccccc1Nc1c2c(nc3ccc(NC(=O)c4cccc(OC)c4OC)cc13)CCCC2,·,?,-57%,54*,·,·
O=C(NNc1ccccn1)C(c1ccccc1)c1ccccc1,·,-2%,18%,6,17,·
COc1ccc(N2C(=O)[C@@H]3C[C@H]2CN3Cc2cccn2-c2ccccn2)cc1Cl,·,·,·,·,·,i
CCC(=O)Nc1ccc2c(c1)nc(CCN1CCN(c3ccccc3)CC1)n2C,·,8%,-1%,6,-62*,i
Cc1ccc2c(c1)C(=O)C(=O)N2CCCOc1ccccc1,35%,18µM*,-38%,-7,-50*,i
CCN(CC)CCCNC(=O)c1oc2c(c1C)-c1nn(Cc3ccc(Cl)cc3)cc1CC2,·,-25%,13µM*,-23,·,·
O=C(Nc1ccccc1)c1nc(S(=O)(=O)Cc2ccccc2F)ncc1Cl,·,3.2µM*,7.1µM*,·,·,·
NC(=O)C1(N2CCCCC2)CCN(Cc2ccc(F)cc2)CC1,-4%,-6%,-9%,-28,-88*,i
CCCCN1CCc2c(c3ccccc3n2Cc2ccccc2)C1,·,?,-44%,-21,-93*,·
SMILES,ATXN2 expr inh,TGFb inhibitor,HepG2 tox,DRD3 agonist,D3 antag,ATXN viability
CC(C)Oc1ccc(CCC(=O)N/N=C/c2ccc3c(c2)OCO3)cc1,-2%,0%,1%,6,16,i
CCc1nc2c(OCCC3CCCCC3)cccn2c1N(C)C(=O)C1CC1,-33%,-26%,4%,-20,-66*,·
COc1ccc(N2CCN(CCNC(=O)Nc3ccc(C)c(Cl)c3)CC2)cc1,·,-7%,-35%,-4,?,i
COc1cc(C2C(C(=O)c3ccco3)=C(O)C(=O)N2c2cc(C)on2)cc(Br)c1O (stereo unspecified),2%,1%,5%,-13,-73*,i
C(=Nc1cnc2ccccc2c1)c1ccc2ccccc2n1,·,5%,-19%,·,·,·
COc1cc(OC)c2c(-c3ccccc3)cc(=O)oc2c1C(CCN1CCN(c2ccccc2)CC1)c1ccc(N(C)C)cc1 (stereo unspecified),0%,?,3%,-4,-62*,i
CC(C)(CN1CCC(Cc2ccccc2)CC1)NS(=O)(=O)c1ccccc1,-24%,-24%,-34%,-20,-23,i
CCc1cccc(CC)c1N(COC)C(=O)Cn1c(C)nc2ccccc21,·,?,-51%,-3,·,·
Cc1nn(CC(=O)N/N=C/c2cccs2)c(C)c1[N+](=O)[O-],-3%,3%,4%,1,-17,i
CCOC(=O)c1ccccc1OCc1cc(C2Nc3ccccc3C(=O)N2c2cccc3ccccc23)ccc1OC (stereo unspecified),·,2%,3%,·,·,·
CCOc1ccc(S(=O)(=O)N(CC(=O)NC2CCCC2)c2ccc(F)cc2)cc1,-11%,-1%,-35%,8,-52*,i
COc1cc(/C=N/n2c(-c3cc(C)[nH]n3)n[nH]c2=S)ccc1O,4%,-1%,-6%,10,?,i
CCOc1ccc(-n2cc(C(=O)N3CCC(C)CC3)c3cc(OC)c(OC)cc3c2=O)cc1,1%,13µM*,-36%,2,14,i
COc1ccc(-c2nc(Cn3c(SCc4ccc(C)cc4)nc4cccnc43)c(C)o2)cc1OC,·,10µM*,-32%,-9,·,·
C[C@H](O)[C@@H]1CN2CCc3c([nH]c4ccccc34)[C@@H]2C[C@@H]1N(C)C(=O)Nc1ccccc1,4%,?,-21%,-10,-29,i
CN1CCc2c(c3ccccc3n2C)C1,-9%,5%,-6%,-3,-73*,i
COc1ccccc1N(CC(N)=O)S(=O)(=O)c1ccc(C)cc1,0%,17%,4%,9,-76*,i
COc1ccc(NC(=O)c2nc[nH]c2C(=O)NCc2ccccc2)cc1,-10%,-6%,-20%,57*,-3,i
